A short description of assay [1]: NCI Yeast Anticancer Drug Screen. Data for the rad50 strain (AID 155).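 Also: 0% = growth of vehicle-only cultures of the same strain.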 The settings on record: S. cerevisiae rad50 strain growth inhibition; at 50.0 µM; hits give high values. The gist of the method: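 Cells are treated with compound, grown, and their growth is then scored against vehicle-only cultures of the same repair-deficient yeast strain.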
The nature of assay [2]: NCI Yeast Anticancer Drug Screen. Data for the mec2-1 strain (AID 157). Particulars: S. cerevisiae mec2-1 strain, at 50.0 µM, hits give high values. The gist of the method: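 Strain: mec2-1 (DNA repair/cell cycle alteration). Compound exposure, then growth measured; inhibition expressed relative to vehicle.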
Assay [3] can be described thus: NCI Yeast Anticancer Drug Screen. Data for the sgs1 mgt1 strain (AID 161).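 Also: 0% = growth of cultures given vehicle only.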 Particulars: S. cerevisiae sgs1 mgt1 strain, at 50.0 µM, hits give high values. In short, it runs like this: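 Inhibition of yeast growth, normalised to vehicle-treated controls, is reported for a strain bearing genetic alterations in DNA damage repair.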
The nature of assay [4]: NCI Yeast Anticancer Drug Screen. Data for the cln2 rad14 strain (AID 165).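 Also: 0% = growth equal to vehicle treated cultures.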 The settings on record: S. cerevisiae cln2 rad14 strain, at 50.0 µM, hits give high values. The gist of the method:
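Compounds are applied to the cln2 rad14 yeast strain, and growth is then compared with that of vehicle-treated cultures to give inhibition.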

Assay [5] in a line: NCI Yeast Anticancer Drug Screen. Data for the bub3 strain (AID 167). Particulars: S. cerevisiae bub3 mutant strain, at 50.0 µM, hits give high values. The gist of the method: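 Part of a panel of yeast mutants defective in DNA damage repair or cell cycle regulation. Each strain is grown with compound, and inhibition is calculated relative to solvent-treated cultures.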
Assay [6] can be described thus: NCI Yeast Anticancer Drug Screen. Data for the mlh1 rad18 strain (AID 175). Particulars: S. cerevisiae mlh1 rad18 strain growth inhibition; at 50.0 µM; hits give high values. The gist of the method: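 Read-out is yeast growth inhibition, calculated against vehicle-only controls. The compound was applied to a strain engineered with DNA damage repair alterations.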

Here are results for 36 compounds from PubChem BioAssay (NCI).

Molecules are shown by their SMILES. About 79,000 compounds went through this panel and 15% of them were active in at least one assay; those are over-represented in the sample as a whole. A number with no mark means an inactive call. Calls of active or inactive are those of the source. Rule as the data show it: active = growth inhibition above about 70%; inactive = the rest. Where a SMILES comes first, the peptide text is derived from it. The star is where a group is joined. Trt = c1ccc(C(c2ccccc2)(c2ccccc2)*)cc1; Cbz = O=C(OCc1ccccc1)*

Take `CCc1ccc(COC(=O)NC)nc1`: the growth inhibition in assay [1] is 38%; in assay [2] it was -0.75%; in assay [3], 4%; in assay [4] it was -18%; in assay [5], -0.2%; in assay [6] it was 19.6%.

Regarding `CCCCc1ccncc1`, the growth inhibition in assay [1] was 5.3%; in assay [2], 4.55%; in assay [3] it was 18.6%; in assay [4], -25.9%; in assay [5], 8.55%; in assay [6], 19.6%.

On to `CCCc1sc(NC(C)=O)nc1-c1ccccc1`, for which the growth inhibition in assay [1] is 1.2%; in assay [2], 5.85%; in assay [3], 15.2%; in assay [4] it was 29.3%; in assay [5] it was -9.7%; in assay [6], 10.2%.

For the compound `Cc1cc(Cl)ccc1Nc1nc2c(s1)C(=O)c1ccccc1C2=O`, the growth inhibition in assay [1] was 90.8% (active); in assay [2], 84.9% (active); in assay [3] it was 85.6% (active); in assay [4] it was 86.5% (active); in assay [5], 87.6% (active); in assay [6], 91.4% (active).

As for `OCC1OCOC1C1OCOC1CO` (stereo unspecified), the growth inhibition in assay [1] is 0.55%; in assay [2], 4.35%; in assay [3], 3.95%; in assay [4], 2.9%; in assay [5], -2.55%; in assay [6], -3.45%.

On to `Brc1ccc(Br)s1`, for which the growth inhibition in assay [1] was -11.2%; in assay [2], -0.1%; in assay [3], -20.4%; in assay [4], -38.3%; in assay [5], 7.5%; in assay [6], 0.4%.

For `Cc1cccc(OC(=O)Oc2cccc(C)c2)c1`, the growth inhibition in assay [1] is -5.75%; in assay [2] it was -9.25%; in assay [3], -4.35%; in assay [4], -15.7%; in assay [5] it was 20.6%; in assay [6], 31.1%.

Consider `N#C/C(=C/n1c(=S)sc2ccccc21)c1nc2ccccc2s1`, for which the growth inhibition is 11.8% in assay [1]; 14.7% in assay [2]; 49.6% in assay [3]; 24.9% in assay [4]; 23.4% in assay [5]; 30.8% in assay [6].

Regarding `CSc1ccccc1N.[Cl][Cu][Cl]`, the growth inhibition in assay [1] is 28.8%; in assay [2] it was 19.4%; in assay [3] it was -2%; in assay [4], 14.8%; in assay [5], 28.1%; in assay [6] it was 28.4%.

As to `CC(=O)SSC12CC3CC(CC(C3)C1)C2`, the growth inhibition in assay [1] is -24.6%; in assay [2], -17.4%; in assay [3], -4.75%; in assay [4] it was -48.9%; in assay [5], 0.55%; in assay [6], -7.7%.

For `COC(=O)C(CO)NC(=O)C(CSC(c1ccccc1)(c1ccccc1)c1ccccc1)NC(=O)OCc1ccccc1` (stereo unspecified) (Cbz-Cys(Trt)-Ser-OMe; configuration not given here), the growth inhibition in assay [1] was 76.2% (active); in assay [2], 68.7%; in assay [3], 78.8% (active); in assay [4], 78% (active); in assay [5], 67.2%; in assay [6] it was 84.2% (active).

In the case of `CC1CCC(=O)NCCCCC(=O)N1` (stereo unspecified), the growth inhibition in assay [1] was 22.9%; in assay [2], 1.85%; in assay [3] it was 25.3%; in assay [4], 15.6%; in assay [5], 3.45%; in assay [6], 26.6%.

With `CSc1nc(N)c(NS(=O)(=O)c2ccc(NC(C)=O)cc2)c(=O)[nH]1`, the growth inhibition in assay [1] was 5.85%; in assay [2], 1.8%; in assay [3], 9.05%; in assay [4] it was -12.7%; in assay [5] it was 2.45%; in assay [6], 15.4%.

Turning to `ClCCCc1ccccc1C1=NCCc2ccccc21`, the growth inhibition in assay [1] is 28.4%; in assay [2], 19%; in assay [3], -14.5%; in assay [4], 3.25%; in assay [5], -14.7%; in assay [6], 9.9%.

For `CCCc1cc(=O)oc2c(C=O)c(O)cc(O)c12`, the growth inhibition in assay [1] is 37.9%; in assay [2], 24.7%; in assay [3] it was 20.6%; in assay [4], 9.6%; in assay [5], 19.7%; in assay [6], 46.5%.

For the compound `O=C(O)c1ccc(-c2nn[nH]n2)cc1`, the growth inhibition in assay [1] was -0.85%; in assay [2], -10.1%; in assay [3], -4%; in assay [4], -11.8%; in assay [5], -18.9%; in assay [6] it was -15.2%.

With `C/C=C(/c1ccccc1)c1ccc(N(C)C)cc1`, the growth inhibition in assay [1] is 2.25%; in assay [2] it was 0.85%; in assay [3], -10.1%; in assay [4], -4.7%; in assay [5], 9.2%; in assay [6], 4.35%.

For the compound `CCCCC1c2c([nH]c3ccccc23)C2C(=O)N(c3ccc(OC)cc3)C(=O)C2C1CCC` (stereo unspecified), the growth inhibition in assay [1] was 9.75%; in assay [2] it was -19.5%; in assay [3], -14.6%; in assay [4], -27.5%; in assay [5], 1.6%; in assay [6], -5.6%.

Turning to `COc1ccc(CCn2cnc3ccccc32)cc1`, the growth inhibition in assay [1] is -44.1%; in assay [2] it was -34.6%; in assay [3], -34.5%; in assay [4] it was -4.05%; in assay [5] it was -11.4%; in assay [6], -18.9%.

For `Cn1ncc2c(=O)[nH]c(NN)nc21`, the growth inhibition in assay [1] is -8.35%; in assay [2] it was -4.45%; in assay [3] it was -4.8%; in assay [4], -17.8%; in assay [5] it was -0.95%; in assay [6] it was -1.95%.

Consider `Cc1cc(=O)n2c3c(cccc13)CCC2`, for which the growth inhibition was 26.3% in assay [1]; -1.5% in assay [2]; -3.15% in assay [3]; 7.15% in assay [4]; 3.9% in assay [5]; 11.9% in assay [6].

`CCC(C)C1NC(=S)N(c2ccccc2)C1=O` (stereo unspecified): the growth inhibition in assay [1] was -8.65%; in assay [2] it was 7.05%; in assay [3], -18.1%; in assay [4] it was -0.55%; in assay [5], -9%; in assay [6], -30.4%.

As to `ClC(Cl)(Cl)C(c1ccc(Br)cc1)c1ccc(Br)cc1`, the growth inhibition in assay [1] is -18.1%; in assay [2] it was -29.5%; in assay [3], 1.15%; in assay [4] it was -43.3%; in assay [5] it was 16.8%; in assay [6] it was -0.25%.

In the case of `CCSC1(SCC)C2(CCCCC2)C(=O)C12CCCCC2`, the growth inhibition in assay [1] was -5.55%; in assay [2], 17.1%; in assay [3], 9.1%; in assay [4], -12.1%; in assay [5], 13.1%; in assay [6] it was 78.1% (active).

With `O=C(OCc1ccccc1)c1ccc(NCc2cc(O)ccc2O)cc1`, the growth inhibition in assay [1] was 88.7% (active); in assay [2], 90.7% (active); in assay [3] it was 89.7% (active); in assay [4] it was 89.6% (active); in assay [5], 88% (active); in assay [6], 92.2% (active).

With `NC1=Nc2ccccc2Sc2nncn21`, the growth inhibition in assay [1] was -18.2%; in assay [2], -43.9%; in assay [3], -10.7%; in assay [4] it was -10.6%; in assay [5], 0.1%; in assay [6], -4.35%.

Turning to `CN(C)CC(C)(C)CO`, the growth inhibition in assay [1] was 7.2%; in assay [2], -0.2%; in assay [3], 3.85%; in assay [4], 9.25%; in assay [5], -9.1%; in assay [6] it was 4.95%.

Turning to `CCN(CC)CCCNc1ncc(C)c2[nH]c3ccncc3c12`, the growth inhibition is 2.9% in assay [1]; 22.6% in assay [2]; 0.4% in assay [3]; -9.1% in assay [4]; -0.25% in assay [5]; 12.1% in assay [6].

In the case of `O=C(Cc1ccccc1CCO)NCCc1ccccc1`, the growth inhibition in assay [1] is 5.35%; in assay [2] it was 1.55%; in assay [3], -32.9%; in assay [4], 24.8%; in assay [5], -21.8%; in assay [6] it was -14.9%.

`Cc1cc(S(=O)(=O)O)cc(C(C)(C)C)c1O`: the growth inhibition is -15.6% in assay [1]; -11.4% in assay [2]; 6.3% in assay [3]; 6.25% in assay [4]; -2.45% in assay [5]; -20.6% in assay [6].

As to `NNc1nnc(Cl)c2c1ncn2Cc1ccccc1`, the growth inhibition in assay [1] was -16.9%; in assay [2], -7.45%; in assay [3], 23.1%; in assay [4] it was -21.4%; in assay [5] it was 2.75%; in assay [6], 20.6%.

With `CC(C)[C@@H]1C=C(c2ccccc2)c2ccccc2C1C(C#N)(C#N)C(C)C` (stereo partly specified), the growth inhibition in assay [1] was -30.2%; in assay [2] it was -33.5%; in assay [3], -10.3%; in assay [4], -8.4%; in assay [5], -12.9%; in assay [6] it was -14.1%.

For `Cc1ccc(C)c(OC(=O)Nc2ccccc2)c1`, the growth inhibition is -3.15% in assay [1]; 4.8% in assay [2]; -10.1% in assay [3]; -4.1% in assay [4]; -3.7% in assay [5]; -11.9% in assay [6].

With `OCCc1nccnn1`, the growth inhibition in assay [1] is -2.65%; in assay [2] it was 5.8%; in assay [3], 1.9%; in assay [4], -1.35%; in assay [5], 4.65%; in assay [6], -3.6%.

With `O=C1c2cc([N+](=O)[O-])ccc2-c2c(F)cc(F)cc21`, the growth inhibition was -58.5% in assay [1]; -8.05% in assay [2]; 9.35% in assay [3]; -50.4% in assay [4]; -2.1% in assay [5]; -10.7% in assay [6].

Regarding `C=CCNC(=S)NNC(=O)c1c(C)nc2sccn12`, the growth inhibition was -4.75% in assay [1]; -10.8% in assay [2]; -12.1% in assay [3]; 0.25% in assay [4]; -14.2% in assay [5]; -5.9% in assay [6].
